Test results as given in PubChem BioAssay AID1508622 (National Center for Advancing Translational Sciences (NCATS), 2021).
Activity calls are given as the source filed them. The call rests on the fitted dose curve; in most records, active means well fitted activation curve with a large enough effect; inconclusive means small, poorly fitted or top-dose-only effect; inactive means no such curve, though single readings can be large or run the other way.

Test: Confirmatory qHTS for Identification of Small Molecule Activators of Huntingtin-Antisense Promoter Activity
Conditions: HEK293 HTT-AS promoter firefly luciferase reporter, 24 h; series mostly up to 57.5 µM; activity change, positive = activation: at the top concentration
Outline: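 Plated reporter HEK293 cells (24 h) received library compounds at up to 57.5 uM final or 50 uM PTC124, incubated 24 h at 37C; firefly luciferase luminescence was then recorded with Dual-Glo reagent.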
Potency means the concentration at half of the fitted maximal effect.

Activity change, positive = activation, inactive:
O=C(Nc1ccc(OC(F)(F)F)cc1)C(NS(=O)(=O)c1cccc2nsnc12)c1ccccc1 (centres undefined) -22.1%, CCc1ccc(NC(=O)C2CCCN(S(=O)(=O)c3ccc(F)cc3)C2)cc1 (centres undefined) -27.7%, COCCNc1nc(NCc2cccc(Cl)c2)c2cnn(C)c2n1 -37.8%, Cc1cc(N2CCCCC2)nc2ccc(NC(=O)/C=C/c3ccc(OC(C)C)cc3)cc12 -28.6%, Cc1ccc(CCNC(=O)C2CCN(c3nnc(-n4cccc4CNc4ccc(C)cc4)s3)CC2)cc1 -36.5%, COc1ccc(OC)c(-c2nnc3ccc(-c4ccc(OC)c(O[C@@H]5CCOC5)c4)nn23)c1 -32.3%, Cc1ccc(C(=O)Nc2ccc(F)cc2)cc1S(=O)(=O)N1CCCCCC1 -30.4%, CC1=C(C(=O)OC2CCCC2)C(c2ccccc2Cl)CC(=O)N1 (centres undefined) -43.8%, Cc1ccc(Nc2ccc(N3CCN(C(=O)c4ccc([N+](=O)[O-])cc4Cl)CC3)nn2)cc1 -30%, CCOC(=O)c1cnc2ccc(OCC)cc2c1Nc1ccc(OCc2ccccc2Cl)cc1 -84.3%, Cc1cccc(-n2nc(C)c(C(=O)N3CCN(c4ccccc4)CC3)c2-n2cccc2)c1 -44.8%, CC(C)c1ccc(CNC(=O)c2ccc(N3CCCC3)c(NC(=O)NCc3ccc(F)cc3)c2)cc1 -21.6%, Cc1ccc(S(=O)(=O)C(CNC(=O)C(=O)NCCc2ccc(F)cc2)c2cccs2)cc1 (centres undefined) -32.4%, CCOc1ccc(C(=O)NCc2ccc3c(c2)CCN3C(=O)c2ccccc2)cc1 -14.1%, N#Cc1nc(-c2ccc(COc3ccc(Cl)cc3)o2)oc1N1CCC(C(N)=O)CC1 -42.8%, Cc1ccc(S(=O)(=O)NCCc2csc(-c3cccc(F)c3)n2)cc1 -94.3%, Cc1ccccc1NC(=O)c1sc2nc3c(cc2c1N)CN(Cc1ccccc1)CC3 -27.9%, Cc1cc(C)c(/C=C/c2onc(C)c2S(=O)(=O)N2CCC(C(=O)NCc3ccco3)CC2)c(C)c1 -29.2%, CCCc1ccc(C2Sc3ccccc3NC3=C2C(=O)c2ccccc23)cc1 (centres undefined) -72.4%, O=C(Nc1ccc(F)c(Cl)c1)c1cc(S(=O)(=O)N2CCCc3ccccc32)ccc1F 24.1%, Cc1ccc(C(C)C)c(OCCn2cc(C(=O)c3ccco3)c3ccccc32)c1 -25.9%, Cc1cccc(N2CCN(C(=O)c3ccc4c(c3)N(Cc3cccc(Cl)c3)C(=O)c3ccccc3S4=O)CC2C)c1 (centres undefined) -32.2%, O=S(=O)(NCC(c1ccco1)N1CCN(c2ccc(F)cc2)CC1)c1cc(F)ccc1F (centres undefined) -21.2%, CN(C)S(=O)(=O)c1ccc(C(=O)NCCSc2c(-c3ccc(Cl)cc3)[nH]c3ccccc23)cc1 -31.7%, Cc1ccc(Nc2cc(C(=O)NC3CCCC3)c3ccccc3n2)cc1C -21.2%, COc1cc(NC(=O)c2cnc3c(-c4ccc(F)cc4)c(C)nn3c2C)cc(OC)c1 -4.67%, CCc1ccc(CNC(=O)c2sc3ncccc3c2-n2c(C)ccc2C)cc1 -42.3%, CCCCOc1ccc(C(=O)Nc2ccc3c(c2)CCCN3C(=O)c2cccs2)cc1 -56.3%, COc1cccc(Cn2c(SCc3ccc(C(=O)N4CCC(C)CC4)cc3)nc3ccncc32)c1 -25.6%, Cc1nnc(N2CCC(C(=O)NCCc3ccccc3Cl)CC2)c2nn(-c3ccccc3)c(C)c12 -37.7%, Cc1cccc(NC(=O)c2ccc(F)c(S(=O)(=O)N(C)C3CCCCC3)c2)c1 -81.5%, COc1ccc2[nH]cc(CCNC(=O)c3cnn(-c4ccc(C)cc4)c3C3CCN(C(=O)OC(C)(C)C)CC3)c2c1 -37%, COc1ccccc1C1CC(=O)NC(C)=C1C(=O)OC1CCCCCC1 (centres undefined) -27.7%, CCC(Oc1ccccc1)C(=O)N1CCN(Cc2cc(=O)n3nc(-c4cccc(C)c4)sc3n2)CC1 (centres undefined) -36.5%, Cc1ccc(CNC(=O)c2c(Nc3ccccc3C)sc(C(=O)c3ccc(F)cc3)c2N)cc1 -52.7%, O=C(c1ccc2c(c1)CCN2S(=O)(=O)c1ccc(Cl)cc1)N1CCN(c2ccccc2F)CC1 -26.4%, CCc1cccc(C)c1NC(=O)Cn1cc2c(n1)CCCC2 -85.6%

Potency, active:
O=c1cc(-c2ccccc2)oc2cc(O)cc(O)c12 26.9 µM, CCN(Cc1ccccc1)C(=O)c1cc(-c2ccccc2)n[nH]1 0.953 µM
